GSH bead fluor: GSH bead compound fluorescence profile; fluorescence (KMESF) at 10 µM; GSH beads flow cytometry, compound fluorescence 488/530 nm; hits give high values; actives 0.25% (n = 190,000); in the data active = fluorescence above about 89;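 also: glutathione beads carrying GST-tagged Bcl family fusion proteins plus one bare bead set; values are compound well signal with DMSO vehicle wells as background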
RGS4-Gao reg: human RGS4-Galphao interaction regulation; P09471; Multiplexed bead flow cytometry, RGS4-Galphao binding; actives lie on both sides; actives 0.33% (n = 220,000); binding response (% of control), % at 10 µM; in the data active = binding response below about 49% or above about 150%; inactive = in between;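 also: fluorescent Galphao activated with aluminum fluoride binding bead-coupled RGS4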
Target sequence (P09471 whole entry, looked up): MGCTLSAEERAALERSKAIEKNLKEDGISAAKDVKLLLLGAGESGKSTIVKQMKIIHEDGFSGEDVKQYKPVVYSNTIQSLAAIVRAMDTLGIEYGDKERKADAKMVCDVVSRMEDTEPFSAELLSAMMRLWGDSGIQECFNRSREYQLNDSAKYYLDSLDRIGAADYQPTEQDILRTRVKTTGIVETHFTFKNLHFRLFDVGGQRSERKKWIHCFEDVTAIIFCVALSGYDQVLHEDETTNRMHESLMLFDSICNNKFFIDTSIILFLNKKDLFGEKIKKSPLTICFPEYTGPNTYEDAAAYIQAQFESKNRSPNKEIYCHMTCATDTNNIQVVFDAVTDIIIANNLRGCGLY
Avidin fluor: avidin bead compound fluorescence profile. Avidin beads, compound fluorescence 488/530 nm, flow cytometry; hits give high values. fluorescence (KMESF) at 10 µM. actives 0.38% (n = 220,000). AID 1775; in the data active = fluorescence above about 47
RGS7-Gao reg: human RGS7-Galphao interaction regulation; P09471; Multiplexed bead flow cytometry, RGS7-Galphao binding; actives lie on both sides; binding response (% of control), % at 10 µM; actives 0.35% (n = 220,000); in the data active = binding response below about 49% or above about 150%; inconclusive = no clear call, values can overlap the other calls; inactive = in between;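 also: fluorescent Galphao held in activated GDP-AlF4 state binding bead-coupled RGS7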
RGS8-Gao: regulators of human RGS8-Galphao interaction | actives 0.34% (n = 220,000) | response (percent of control binding), % at 10 µM | multiplexed bead flow cytometry, RGS8-Galphao binding; actives lie on both sides; in the data active = response below about 60% or above about 140%; inactive = in between;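 also: Galphao activated as the GDP aluminium fluoride complex binding bead-coupled RGS8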
RGS16-Gao: RGS16-Galphao interaction regulator (human) | actives 0.38% (n = 220,000) | bead-based flow cytometry RGS16-Galphao binding, fluorescence; actives lie on both sides | binding response (% of control), % at 10 µM | O15492+P09471 | AID 1441;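 also: Galphao activated by GDP with aluminum fluoride before binding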
RGS-Gao: modulates binding between human RGS4 and Galphao; shares compounds with RGS16-Gao; RGS4–Galpha-o binding response, % at 10 µM; multiplexed bead flow cytometry, RGS–Galpha-o binding; actives 99% (n = 1,600);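 also: fluorescently labeled Galpha-o bound to GDP with aluminium fluoride binding biotinylated RGS beads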
Avidin counter: interferes with biotinylated probe binding to avidin beads | shares compounds with RGS16-Gao | streptavidin beads, fluorescein-biotin binding, flow cytometry | inhibition, % at 10 µM | 1,700 tested, under 10 active;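 active = inhibition above 50%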;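 also: median green fluorescence of gated singlet beads compared with DMSO control wells; 0% = DMSO wells and 100% = complete loss of bead fluorescence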
RGS8-Gao single: RGS8-Galphao interaction regulation, single point confirmation; bead-based flow cytometry RGS8-Galphao binding, fluorescence; actives lie on both sides; binding response (% of control), % at 10 µM; shares compounds with RGS16-Gao; actives 3% (n = 1,700); AID 1836; in the data active = binding response below about 72% or above about 130%; inactive = in between;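 also: Galphao activated as GDP AlF4 complex before binding bead RGS8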
RGS7-Gao single: confirmation of regulators of human RGS7-Galphao interaction | shares compounds with RGS16-Gao | actives 7.8% (n = 1,700) | bead-based flow cytometry RGS7-Galphao binding; actives lie on both sides | response (percent of control binding), % at 10 µM; in the data active = response below about 75% or above about 130%; inactive = in between;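 also: fluorescent Galphao activated with GDP and aluminum fluoride binding bead-coupled RGS7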
RGS16-Gao single: confirmation of regulators of human RGS16-Galphao interaction | response (% of control binding), % at 10 µM | AID 1838 | shares compounds with RGS16-Gao | actives 4% (n = 1,700) | bead-based flow cytometry, RGS16-Galphao binding; actives lie on both sides; in the data active = response below about 74% or above about 130%; inactive = in between;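 also: Galphao activated as the GDP aluminium fluoride complex binding bead-coupled RGS16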
RGS4-Gao confirm: confirmation of regulators of human RGS4-Galphao interaction | shares compounds with RGS16-Gao | RGS4-Galphao binding, multiplexed bead flow cytometry; actives lie on both sides | binding response (% of control), % at 10 µM | actives 4% (n = 1,700); in the data active = binding response below about 74% or above about 130%; inactive = in between
RGS19-Gao single: confirmation of regulators of human RGS19-Galphao interaction | shares compounds with RGS16-Gao | bead-based flow cytometry RGS19-Galphao binding; actives lie on both sides | response (percent of control binding), % at 10 µM | actives 5% (n = 1,700) | AID 1841; in the data active = response below about 50% or above about 160%; inactive = in between;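 also: 100% = no compound control and 0% = blank background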
Target sequence (P09471 whole entry, looked up): as above
Target sequence (P49795 whole entry, looked up): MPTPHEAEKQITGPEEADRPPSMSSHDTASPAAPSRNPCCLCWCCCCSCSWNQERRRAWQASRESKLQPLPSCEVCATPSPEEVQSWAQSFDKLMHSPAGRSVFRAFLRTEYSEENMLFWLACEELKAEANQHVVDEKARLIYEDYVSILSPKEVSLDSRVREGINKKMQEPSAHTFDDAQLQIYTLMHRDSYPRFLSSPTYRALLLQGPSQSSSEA
* hit, by the source's call; i = inactive; ? = inconclusive; . = no result given; [ ] = remark or other dose. Only some compounds are listed: those with a hit (about 1.2% of all), similar ones and a draw of the others. Unless noted, no rule for the calls is given here.

SMILES | GSH bead fluor | RGS4-Gao reg | Avidin fluor | RGS7-Gao reg | RGS8-Gao | RGS16-Gao | RGS-Gao | Avidin counter | RGS8-Gao single | RGS7-Gao single | RGS16-Gao single | RGS4-Gao confirm | RGS19-Gao single
CCOC(=O)N=Nc1c(O)n(C)c2ccccc12 | 17 | 137.2 | 121* | 185.7*[activator] | 96.8 | 92.6 | 137.2* | 1.0 | 100.3 | 65.5* | 92.0 | 71.8* | 102.1
COc1ccc(NC(=O)Nc2ccc(C(=O)N3CCOCC3)cc2)c(OC)c1 | 11 | 89.3 | 2 | 86.6 | 94.7 | 93.1 | . | . | . | . | . | . | .
COc1ccc(CCNC(=O)C(=O)N2CCCC2)cc1OC | 16 | 99.1 | 5 | 99.6 | 98.9 | 103.2 | . | . | . | . | . | . | .
Cc1[nH]c2ccccc2c1/C=N/Nc1ccc([N+](=O)[O-])cc1S(=O)(=O)Nc1ccc(Cl)cc1 | 16 | 131.3 | 24 | 128.4 | 102.8 | 126.2 | . | . | . | . | . | . | .
Cc1ccc(Oc2ncccc2C(=O)NC2CCSC2=O)cc1 (stereo not drawn) | 13 | 103.9 | 9 | 99.5 | 101.1 | 105.4 | . | . | . | . | . | . | .
Cc1c(NC(=O)CSc2nnc(COc3ccccc3)n2-c2ccccc2)c(=O)n(-c2ccccc2)n1C | 13 | 114.2 | 141* | 170.6*[activator] | 100.7 | 104.3 | 114.2* | . | . | . | . | . | .
O=C(CC1SC(=Nc2ccc(OC(F)F)cc2)N(CCC2=CCCCC2)C1=O)Nc1ccccc1F (stereo not drawn) | 3 | 89.1 | 7 | 88.5 | 77.4 | 24.8* | 89.1* | -0.4 | 104.5 | 99.5 | 108.4 | 102.9 | 103.7
Clc1cccc(-c2cc3nc4c(c(N5CCOCC5)n3n2)CCCC4)c1 | 19 | 100.5 | 35 | 99.7 | 100.8 | 101.7 | . | . | . | . | . | . | .
CCN(CC)S(=O)(=O)c1ccc2c(c1)nc(CCC(=O)Nc1ccc3c(c1)OCO3)n2CC | 25 | 82.3 | 1 | 88.2 | 71.0 | 19.5* | 82.3* | -1.0 | 100.3 | 86.8 | 97.9 | 92.3 | 101.5
Cc1nn(C(C)C(=O)O)c(=O)c2ccccc12 (stereo not drawn) | 8 | 94.2 | 5 | 95.3 | 90.0 | 66.6 | . | . | . | . | . | . | .
CCC(C(=O)O)N1C(=O)C2CCCCC2C1=O (stereo not drawn) | . | 105.9 | 9 | ? | 101.3 | 103.5 | . | . | . | . | . | . | .
O=C1C(=O)c2ccc(-c3ccccc3)cc2-c2ccccc21 | 38 | 116.4 | 5 | 112.5 | 134.3 | 258.8*[activator] | 116.4* | -0.7 | 93.8 | 96.1 | 92.1 | 94.4 | 62.0
COc1cc(OC)cc(-c2n[nH]c(=S)n2-c2ccc3c(c2)OCO3)c1 | 15 | 101.4 | 1 | 103.5 | 81.1 | 20.6* | 101.4* | 2.6 | 97.0 | 105.2 | 96.7 | 104.5 | 88.3
Oc1[nH]c(N=C2N=c3ccccc3=N2)c2ccccc12 | . | 34.5* | 1 | ? | 57.0* | 33.1 | . | -1.4 | 101.5 | 97.8 | 96.9 | 101.3 | 60.2
COCCn1c(SCC(=O)Nc2nnc(C)s2)nnc1-c1ccncc1 | 17 | . | . | . | . | . | . | 0.2 | 96.2 | 100.7 | 95.9 | 104.0 | 104.6
Cc1[nH]n(-c2ccccc2)c(=S)c1C=NCCCN=Cc1c(C)[nH]n(-c2ccccc2)c1=S | 10 | 92.0 | 0 | 94.7 | 52.1* | -0.3* | 92.0* | 0.5 | 84.0 | 113.1 | 74.2* | 97.8 | 47.0*
COc1ccc(-c2cc(-c3n[nH]c(=S)n3-c3ccccc3OC)[nH]n2)cc1 | 20 | 96.6 | 11 | 103.7 | 94.3 | 93.2 | . | . | . | . | . | . | .
COCC(=O)N(Cc1cc2ccc(C)cc2[nH]c1=O)c1ccc(OC)cc1 | 7 | 86.4 | 8 | 87.1 | 77.9 | -28.2* | 86.4* | -0.4 | 103.7 | 100.1 | 102.3 | 99.5 | 102.8
CCOc1ccc(CC(=O)Nc2ccc(NC(=O)c3ccco3)cc2)cc1OCC | 12 | 27.9* | 1 | 20.2* | 22.9* | 16.4* | . | 0.1 | 101.7 | 104.0 | 104.8 | 105.3 | 99.6
O=C(Cn1c(C(F)(F)F)nc2ccccc21)Nc1ccccc1N1CCOCC1 | 35 | 48.3* | 8 | 44.5* | 54.2* | 42.3 | . | -0.4 | 98.7 | 102.3 | 100.2 | 102.9 | 103.5
Cc1occc1-c1nnc(SCC(=O)N2CC(=O)Nc3ccccc32)n1CC(C)C | 10 | 108.7 | . | 111.8 | 102.0 | 97.4 | . | . | . | . | . | . | .
CC(C)CCC(CC(C)O)C(=O)NNC(=S)Nc1ccccc1 (stereo not drawn) | . | 102.8 | 9 | ? | 101.5 | 103.3 | . | . | . | . | . | . | .
CNC(=O)c1oc(-c2ccccc2)nc1C | 19 | 101.9 | 8 | 103.8 | 104.7 | 103.2 | . | . | . | . | . | . | .
C=CCn1c(O)c(N=NC(=O)OCC)c2ccccc21 | 10 | 100.4 | 5 | 101.1 | 102.4 | 107.0 | . | . | . | . | . | . | .
CSCCC(NC(=O)c1cccc([N+](=O)[O-])c1)c1nc2ccccc2[nH]1 (stereo not drawn) | 9 | 100 | 4 | 100 | 109 | 105 | . | . | . | . | . | . | .
SMILES | GSH bead fluor | RGS4-Gao reg | Avidin fluor | RGS7-Gao reg | RGS8-Gao | RGS16-Gao | RGS-Gao | Avidin counter | RGS8-Gao single | RGS7-Gao single | RGS16-Gao single | RGS4-Gao confirm | RGS19-Gao single
NC(=O)c1nc(-c2ccco2)nc2c1[nH]c(=O)n2-c1ccc(Cl)c(Cl)c1 | . | 95.5 | 10 | ? | 99.5 | 94.1 | . | . | . | . | . | . | .
CCc1ccc(S(=O)(=O)/N=C2/C=C(Sc3ncn[nH]3)C(=O)c3ccccc32)cc1 | 21 | 91.8 | 7 | 83.8 | 63.3 | 24.3* | 91.8* | . | . | . | . | . | .
CC(C)CNC(=O)CSc1nnc(-c2ccc(Cl)cc2)n1N | 14 | 102.2 | 7 | ? | 100.2 | 100.9 | . | . | . | . | . | . | .
O=C(C(Cc1ccccc1)n1cccc1)N1CCN(Cc2ccccc2)CC1 (stereo not drawn) | 22 | 113.2 | 3 | 116.4 | 144.1*[activator] | 209.4 | 113.2* | 2.2 | 99.3 | 95.0 | 103.3 | 97.2 | 85.8
CCCc1cc(=O)oc2c3c(c4c(c12)OC(C)(C)C=C4)OC(C)C(C)C3O (stereo not drawn) | . | -6.7* | 0 | ? | 10.2* | -5.8* | . | -1.8 | 107.2 | 110.7 | 108.3 | 110.0 | 112.4
CC(C)N1CCC(N2CCN(Cc3ccc(C#CC(C)(C)O)s3)CC2CCO)CC1 (stereo not drawn) | 18 | 141.8 | 134* | 274.6*[activator] | 84.5 | 98.2 | 141.8* | 2.7 | 99.8 | 102.8 | 99.4 | 99.8 | 97.5

Assay outcomes (PubChem)
